EPAC1 ag = qHTS for Agonist of cAMP-regulated guanine nucleotide exchange factor 3 (EPAC1): primary screen; 360,000 compounds, 0.073% hits; AID 720707, 2013; EPAC1 agonist qHTS, biochemical assay; response scale: 100% = response to 6.5 mM cAMP; Rap guanine nucleotide exchange factor 3 (Homo sapiens), O95398; Potency, µM (titrated, usually from 154 µM), for the others: at the highest dose activation, actives largely listed as activators; note: nearly all actives have a fitted effect of over 60% in size
Target sequence (O95398 whole entry, looked up): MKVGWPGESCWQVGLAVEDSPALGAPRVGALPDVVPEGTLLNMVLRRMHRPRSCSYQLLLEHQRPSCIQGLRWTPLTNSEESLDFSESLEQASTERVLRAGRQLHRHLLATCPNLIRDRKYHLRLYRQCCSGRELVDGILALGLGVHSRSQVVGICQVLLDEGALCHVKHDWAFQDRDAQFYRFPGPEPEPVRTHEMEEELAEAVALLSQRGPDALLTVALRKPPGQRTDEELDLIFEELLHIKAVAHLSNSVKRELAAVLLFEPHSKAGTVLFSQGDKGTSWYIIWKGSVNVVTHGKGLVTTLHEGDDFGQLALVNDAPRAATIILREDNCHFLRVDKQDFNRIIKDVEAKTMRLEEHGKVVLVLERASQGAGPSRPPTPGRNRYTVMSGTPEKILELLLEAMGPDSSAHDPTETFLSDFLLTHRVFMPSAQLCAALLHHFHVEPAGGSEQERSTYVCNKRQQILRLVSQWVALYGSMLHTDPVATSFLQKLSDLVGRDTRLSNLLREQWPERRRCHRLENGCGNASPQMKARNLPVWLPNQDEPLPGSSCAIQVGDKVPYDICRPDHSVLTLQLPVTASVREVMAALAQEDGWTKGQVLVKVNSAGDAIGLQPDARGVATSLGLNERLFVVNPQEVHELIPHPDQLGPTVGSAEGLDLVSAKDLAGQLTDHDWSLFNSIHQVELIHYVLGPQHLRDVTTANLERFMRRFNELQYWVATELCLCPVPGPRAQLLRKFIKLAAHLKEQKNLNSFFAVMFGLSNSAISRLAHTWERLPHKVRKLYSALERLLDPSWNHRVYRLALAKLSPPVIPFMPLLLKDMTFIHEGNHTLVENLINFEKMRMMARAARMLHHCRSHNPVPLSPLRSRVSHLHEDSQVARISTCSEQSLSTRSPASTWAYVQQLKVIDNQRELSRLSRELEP
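EPAC1 100 nM, Rap1B–BODIPY-GDP 250 nM, unlabeled GDP 50 uM; compound titration; 5 min RT; kinetic read ex480/em540 at 5-min intervals ×30 min; data normalized to 6.5 mM cAMP agonist control.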
EPAC2 antag = qHTS for Antagonist of cAMP-regulated guanine nucleotide exchange factor 2 (EPAC2): primary screen; 360,000 compounds, 0.18% hits; Rap guanine nucleotide exchange factor 4 (Homo sapiens), Q8WZA2; Potency, µM (top dose mostly 114 µM), inactives show at the top dose activity, negative = inhibition, most hits filed as inhibitors; EPAC2 GEF exchange of Rap1B-BODIPY-GDP, fluorescence; AID 720708, 2013; note: % is set by controls: 0 for no effect and ±100 for the full control effect; nearly all actives have a fitted effect of over 45% in size
EPAC2 ag = qHTS for Agonist of cAMP-regulated guanine nucleotide exchange factor 4 (EPAC2): primary screen; Rap guanine nucleotide exchange factor 4 (Homo sapiens), Q8WZA2; EPAC2 activation, biochemical qHTS; response scale: 100% = 6.5 mM cAMP response; Potency, µM (series often up to 154 µM), for the others: at the top dose activation, actives largely listed as activators; 360,000 compounds, 0.079% hits; note: nearly all actives have a fitted effect of over 50% in size
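Fluorescence exchange assay: 100 nM EPAC2 with 250 nM RAP1B-BODIPY-GDP and 50 uM GDP; compounds tested as a concentration-titration series (qHTS). Loss of Rap1-bound BODIPY-GDP fluorescence read at 480/540 nm; data normalized to 6.5 mM cAMP.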
Rango complex inh = qHTS Assay for Inhibitors of Rango (Ran-regulated importin-beta cargo) - Importin beta complex formation | Importin subunit beta-1 (Homo sapiens), Q14974 | Rango CFP/YFP FRET sensor + importin beta, 45 min | Potency, µM (top dose mostly 92.2 µM), without a hit: at the highest dose inhibition of complex formation | 340,000 compounds, 0.031% hits | AID 540263, 2011; calls by dose curve;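 note: 0% = DMSO wells and 100% = buffer wells lacking importin beta; nearly all actives have a fitted effect of over 15% in size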
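FRET biosensor Rango (snurportin 1 IBB between N-terminal EYFP and C-terminal Cerulean), 50 nM in PBS/1 mM DTT/0.02% Tween-20/0.1% BSA, preincubated 5 min RT with compound; 0.125 microM importin beta added, 45 min RT, CFP/YFP FRET ratio read.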
Rango dissoc inh = qHTS Assay for Inhibitors of RanGTP induced Rango (Ran-regulated importin-beta cargo) - Importin beta complex dissociation. Snurportin-1 (Homo sapiens) + GTP-binding nuclear protein Ran (Homo sapiens) + Importin …. Biochemical FRET Rango-importin beta, RanGTP-induced dissociation. Potency, µM (doses to about 46.1 µM), without a hit: at the highest dose activity change, negative = inhibition. 340,000 compounds, 0.071% hits. AID 540253, 2011; calls by dose curve; note: % of control where 0% means no effect; nearly all actives have a fitted effect of over 45% in size
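Rango (0.1 uM)–importin beta (0.25 uM) complex; RanGTP-RCC1 trigger; 45 min RT; CFP/YFP FRET read.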
EPAC1 antagonist = qHTS for Antagonist of cAMP-regulated guanine nucleotide exchange factor 3 (EPAC1): primary screen. Rap guanine nucleotide exchange factor 3 (Homo sapiens), O95398. EPAC1 GEF assay, Rap1b-BODIPY-GDP exchange fluorescence. Potency, µM (series often up to 115 µM), for the others: at the highest dose activity change, negative = inhibition, actives largely listed as inhibitors. 360,000 compounds, 0.14% hits. AID 720709, 2013;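 note: plate controls were vehicle for no effect and positive control for full effect; nearly all actives have a fitted effect of over 50% in size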
* = called active by the depositor; [ ] = another dose, or the depositor's remark. The list is not random: actives were taken first. Their share in the collection is about 0.48%. Unless noted, calls come from the whole dose curve; as a rule, active = well fitted curve in the direction sought with a large enough effect; inconclusive = small, poorly fitted or top-dose-only effect, or another doubt; inactive = no such curve, though single readings can be large; an effect the other way counts as inactive or inconclusive. Potency is the fitted concentration of half-maximal effect.

Results for CC(=O)c1c(Cl)nc2cccc3c2c1-c1ccccc1C3=O ?
EPAC1 ag: 3%; EPAC2 antag: 5%; EPAC2 ag: -5%; Rango complex inh: 0%; Rango dissoc inh: -18%; EPAC1 antagonist: 17%

What do the screens show for `O=C1C(=Cc2cn(-c3ccccc3)nc2-c2ccc(OCc3ccccc3)cc2)SC(=S)N1CCS(=O)(=O)O`?
EPAC1 ag: -1%; EPAC2 antag: inconclusive; EPAC2 ag: -6%; EPAC1 antagonist: inconclusive

Results for COc1ccc([N+](=O)[O-])cc1NC(=S)Nc1ccccc1 ?
EPAC1 ag: 0%; EPAC2 antag: 6%; EPAC2 ag: 7.9µM*; Rango complex inh: -3%; Rango dissoc inh: -4%; EPAC1 antagonist: -2%

What do the screens show for `CN1CCc2nc3sc(C(=O)C45CC6CC(CC(C6)C4)C5)c(N)c3cc2C1`?
EPAC1 ag: 12%; EPAC2 antag: 50µM*; EPAC2 ag: inconclusive; Rango complex inh: inconclusive; Rango dissoc inh: inconclusive; EPAC1 antagonist: -19%

How did COc1ccc(C(=O)N2CCN(c3ccccc3OC)CC2)cc1 do in these assays?
EPAC1 ag: -3%; EPAC2 antag: 6%; EPAC2 ag: 16%; Rango complex inh: 0%; Rango dissoc inh: 2%; EPAC1 antagonist: inconclusive

What do the screens show for `Oc1ccccc1-c1nc(NCc2cccnc2)c2ccccc2n1`?
EPAC1 ag: 19%; EPAC2 antag: -12%; EPAC2 ag: 3%; Rango complex inh: 2%; Rango dissoc inh: 12%; EPAC1 antagonist: -12%

How did CCOC(=O)C1(C)CCCN(C(=O)c2ccccc2OC(F)(F)F)C1 (stereo unspecified) do in these assays?
EPAC1 ag: -9%; EPAC2 antag: -4%; EPAC2 ag: -4%; EPAC1 antagonist: 8%

What do the screens show for `Cc1ccccc1C1=C/C(=C(\SS/C(C(=O)c2ccc(OCC(=O)O)c(Cl)c2Cl)=C2\C=C(c3ccccc3C)SS2)C(=O)c2ccc(OCC(=O)O)c(Cl)c2Cl)SS1`?
EPAC1 ag: 0%; EPAC2 antag: 71µM*; EPAC2 ag: -1%; Rango complex inh: 6%; Rango dissoc inh: 1%; EPAC1 antagonist: 50µM*

Results for CCCCCCCCN1C(=O)[C@H](CC(=O)NCc2ccc(OC)c(OC)c2)C[C@@]2(C(=O)OCC)CCC=C12 ?
EPAC1 ag: -25%; EPAC2 antag: inconclusive; EPAC2 ag: -14%; EPAC1 antagonist: -22%

What do the screens show for `CCCCCCCCN1C(=O)[C@H](CC(=O)NCc2ccc(OC)c(OC)c2)C[C@@]2(C(=O)OC)CCCCC=C12`?
EPAC1 ag: -25%; EPAC2 antag: 38µM*; EPAC2 ag: -10%; EPAC1 antagonist: -28%

How did Fc1ccc(-c2cc(C(F)(F)F)nc(NCc3cccs3)n2)cc1 do in these assays?
EPAC1 ag: -15%; EPAC2 antag: -19%; EPAC2 ag: -17%; Rango complex inh: 5%; Rango dissoc inh: -9%; EPAC1 antagonist: inconclusive

What do the screens show for `Cc1cc(/C=C2\SC(=S)NC2=O)c(C)n1-c1ccc(O)cc1`?
EPAC1 ag: 3%; EPAC2 antag: inconclusive; EPAC2 ag: -5%; Rango complex inh: inconclusive; Rango dissoc inh: inconclusive; EPAC1 antagonist: inconclusive

How did C1=C(c2ccc(-c3ccccc3)cc2)Nc2ncnn2C1c1ccco1 (stereo unspecified) do in these assays?
EPAC1 ag: 89µM*; EPAC2 antag: 116%; EPAC2 ag: 100µM*; Rango complex inh: inconclusive; Rango dissoc inh: inconclusive; EPAC1 antagonist: 11%

What do the screens show for `Cc1cc(/C=C2\SC(=S)NC2=O)c(C)n1C`?
EPAC1 ag: 0%; EPAC2 antag: -2%; EPAC2 ag: -6%; Rango complex inh: inconclusive; Rango dissoc inh: inconclusive; EPAC1 antagonist: inconclusive

Results for COc1ccc(Cl)c(-c2cc(C(=O)Nc3ccc(F)cc3)[nH]n2)c1 ?
EPAC1 ag: -3%; EPAC2 antag: 8%; EPAC2 ag: 13%; EPAC1 antagonist: 4%

Results for Cc1ccc(NC(=O)COC(=O)Cn2c(C)csc2=O)c([N+](=O)[O-])c1 ?
EPAC1 ag: 100µM*; EPAC2 antag: 12%; EPAC2 ag: 7%; Rango complex inh: 4%; Rango dissoc inh: -6%; EPAC1 antagonist: -3%

How did N#Cc1c(-c2ccc(F)cc2)cc(-c2ccccc2)nc1SCC(=O)NCC(=O)O do in these assays?
EPAC1 ag: 9%; EPAC2 antag: 13%; EPAC2 ag: -5%; Rango complex inh: -5%; Rango dissoc inh: -8%; EPAC1 antagonist: 79µM*

Results for CCc1nc2c(OCC(=O)C(C)(C)C)cccn2c1N(C=O)Cc1ccc(OC)cc1 ?
EPAC1 ag: -1%; EPAC2 antag: -4%; EPAC2 ag: 3%; EPAC1 antagonist: -10%

What do the screens show for `COc1ccc(C(=O)NCCNc2nc3cc(C)cc(C)c3cc2C#N)nc1`?
EPAC1 ag: 6%; EPAC2 antag: 8%; EPAC2 ag: 2%; EPAC1 antagonist: 18%

What do the screens show for `COc1ccc(S(=O)(=O)N2CCCCC2)cc1NC(=O)c1c(F)cccc1Cl`?
EPAC1 ag: 2%; EPAC2 antag: -14%; EPAC2 ag: 2%; Rango complex inh: 0%; Rango dissoc inh: -1%; EPAC1 antagonist: 56µM*

What do the screens show for `COc1ccc(C(=O)Nc2ccccc2-c2nnn(CC(N)=O)n2)cc1`?
EPAC1 ag: -10%; EPAC2 antag: -4%; EPAC2 ag: -3%; Rango complex inh: -2%; Rango dissoc inh: 11%; EPAC1 antagonist: 89µM*

Results for COc1cc(/C=C2\C(=O)N(c3ccc(NC(C)=O)cc3)N=C2c2ccccc2)ccc1O ?
EPAC1 ag: 11%; EPAC2 antag: 19%; EPAC2 ag: 12%; Rango complex inh: 0%; Rango dissoc inh: 18%; EPAC1 antagonist: -12%

What do the screens show for `CCOc1cc(/C=C2\C(=O)N(c3nc(-c4ccc(Br)cc4)cs3)N=C2c2ccccc2)ccc1O`?
EPAC1 ag: -5%; EPAC2 antag: 3%; EPAC2 ag: -14%; Rango complex inh: -3%; Rango dissoc inh: 1%; EPAC1 antagonist: 35µM*

Source: PubChem BioAssay (National Center for Advancing Translational Sciences (NCATS))
